Assay results taken from the antibiotic and cytotoxicity screens of Wong et al. (2023).
In all, about 39,000 compounds went through this assay and about 3,300 (8.5%) were called active. The full list was thinned out, with actives kept by preference.

Test system: HepG2
Assay: cytotoxicity call (relative viability < 0.9)
Settings: 10 µM

Row | SMILES | cytotoxicity call
1 | C[C@@H]1CN([C@H](C)CO)S(=O)(=O)c2ccc(-c3cncnc3)cc2O[C@@H]1CN(C)C(=O)CN(C)C | inactive
2 | O=c1[nH]ncc2ccccc12 | inactive
3 | COc1cc2nc(N3CCN(C(=O)C4CCCO4)CC3)nc(N)c2cc1OC.Cl (stereo unspecified) | active
4 | C[C@H]1CCCCO[C@H](CN(C)S(=O)(=O)c2ccc(Cl)cc2)[C@@H](C)CN([C@@H](C)CO)C(=O)c2cc(NC(=O)Cc3ccccc3)ccc2O1 | active
5 | C[C@H]1CCCCO[C@H](CN(C)C(=O)NC2CCCCC2)[C@@H](C)CN([C@@H](C)CO)C(=O)c2cc(NC(=O)Nc3ccc(F)cc3)ccc2O1 | inactive
6 | Cc1noc(C)c1S(=O)(=O)N(C)C[C@H]1Oc2ccc(NS(C)(=O)=O)cc2C(=O)N([C@H](C)CO)C[C@H]1C | inactive
7 | O=C(O)c1oc2ccccc2c1CSc1ccc(Cl)cc1 | inactive
8 | C[C@@H]1CN([C@H](C)CO)C(=O)c2cccc(NS(=O)(=O)c3ccccc3)c2O[C@@H]1CN(C)S(=O)(=O)c1cccs1 | inactive
9 | C[C@@H]1CN([C@@H](C)CO)C(=O)c2cc(NS(=O)(=O)c3ccc(Cl)cc3)ccc2O[C@@H]1CN(C)Cc1ccc(Cl)c(Cl)c1 | active
10 | C[C@@H]1CN([C@@H](C)CO)C(=O)Cc2cc(NC(=O)CCC(F)(F)F)ccc2O[C@H]1CN(C)Cc1ccc(-c2ccccc2)cc1 | inactive
11 | COCC#Cc1ccc2c(c1)O[C@@H](CN(C)S(=O)(=O)c1ccc(F)cc1)[C@H](C)CN([C@@H](C)CO)S2(=O)=O | inactive
12 | O=C(C[C@H]1C[C@H]2c3cc(NC(=O)c4ccc5c(c4)OCO5)ccc3O[C@H]2[C@H](CO)O1)NCCN1CCCCC1 | inactive
13 | Cc1noc(C)c1NC(=O)Nc1ccc2c(c1)CC(=O)N([C@@H](C)CO)C[C@@H](C)[C@H](CN(C)S(=O)(=O)c1cn(C)cn1)O2 | inactive
14 | C[C@@H]1CN([C@H](C)CO)C(=O)c2cc(NC(=O)NC3CCCCC3)ccc2O[C@H]1CN(C)Cc1ccc(Oc2ccccc2)cc1 | inactive
15 | C[C@H]1CN([C@@H](C)CO)C(=O)c2cc(NS(=O)(=O)c3ccccc3)ccc2O[C@H]1CN(C)S(=O)(=O)c1cccs1 | inactive
16 | C[C@@H]1CN([C@H](C)CO)C(=O)Cc2cc(NC(=O)C3CCCCC3)ccc2O[C@H]1CN(C)S(C)(=O)=O | inactive
17 | C[C@H](CO)N1C[C@H](C)[C@@H](CN(C)Cc2ccc(Cl)c(Cl)c2)Oc2ccc(NC(=O)CCC(F)(F)F)cc2CC1=O | inactive
18 | CC(C)NC(=O)Nc1ccc2c(c1)CC(=O)N([C@H](C)CO)C[C@H](C)[C@@H](CN(C)S(=O)(=O)c1cn(C)cn1)O2 | inactive
19 | Cc1noc(C)c1S(=O)(=O)Nc1ccc2c(c1)CC(=O)N([C@H](C)CO)C[C@@H](C)[C@@H](CN(C)Cc1ccc3c(c1)OCO3)O2 | active
20 | C[C@H]1CCCCO[C@H](CN(C)Cc2ccccc2)[C@@H](C)CN([C@@H](C)CO)C(=O)c2cc(NC(=O)Cc3ccccc3)ccc2O1 | inactive
21 | C[C@@H]1CCCCO[C@@H](CN(C)S(=O)(=O)c2ccc(F)cc2)[C@H](C)CN([C@H](C)CO)C(=O)c2cc(NC(=O)CCC(F)(F)F)ccc2O1 | inactive
22 | Cc1noc(C)c1NC(=O)N[C@@H]1CC[C@H](CC(=O)NCCCN(C)C)O[C@H]1CO | inactive
23 | Cc1ccc(S(=O)(=O)Nc2ccc3c(c2)CC(=O)N([C@H](C)CO)C[C@H](C)[C@@H](CN(C)S(=O)(=O)c2cccs2)O3)cc1 | inactive
24 | COc1ccc(NC(=O)Nc2ccc3c(c2)C(=O)N([C@H](C)CO)C[C@H](C)[C@@H](CN(C)C(=O)Nc2cccc4ccccc24)OCCCC[C@@H](C)O3)cc1 | inactive

Row | SMILES | cytotoxicity call
25 | CS(=O)(=O)N1CCc2ccc(N)cc2C1 | inactive
26 | COc1ccc(NC(=O)Nc2ccc3c(c2)C(=O)N([C@@H](C)CO)C[C@@H](C)[C@H](CN(C)C(=O)NC(C)C)OCCCC[C@@H](C)O3)cc1 | inactive
27 | Nc1ccc([C@@H](O)[C@@H](O)CO)cc1 | inactive
28 | CC1(C)OC(=O)N(CCCC(=O)O)[C@@]1(C)O | inactive
29 | C[C@@H]1CN([C@@H](C)CO)S(=O)(=O)c2ccc(C#CC3(O)CCCC3)cc2O[C@H]1CN(C)C(=O)Cc1ccncc1 | inactive
30 | COc1cc([C@H]2OC[C@@H]3[C@H]2CO[C@H]3c2cc(OC)c(O[C@@H]3O[C@H](CO)[C@@H](O)[C@H](O)[C@H]3O)c(OC)c2)cc(OC)c1OC | inactive
31 | C[C@H]1CN([C@@H](C)CO)C(=O)Cc2cc(NC(=O)Cc3ccccc3)ccc2O[C@H]1CN(C)Cc1ccc(Oc2ccccc2)cc1 | active
32 | CCCCC(CC)COC(=O)C=Cc1ccc(OC)cc1 (stereo unspecified) | inactive
33 | CC(C)NCC(O)c1ccc2ccccc2c1.Cl (stereo unspecified) | inactive
34 | C[C@@H]1CCCCO[C@H](CN(C)C(=O)NC2CCCCC2)[C@H](C)CN([C@@H](C)CO)C(=O)c2cc(NC(=O)Nc3ccc(C(F)(F)F)cc3)ccc2O1 | inactive
35 | O=C1/C(=C/c2cn(-c3ccccc3)nc2-c2ccc(OCc3ccccc3)cc2)SC(=S)N1CCS(=O)(=O)O | inactive
36 | Cc1nc(-c2cccc(F)c2)cs1 | inactive
37 | C[C@H]1CCCCO[C@@H](CN(C)Cc2ccc(C(F)(F)F)cc2)[C@@H](C)CN([C@@H](C)CO)C(=O)c2cc(NC(=O)CCCN(C)C)ccc2O1 | inactive
38 | COc1ccc(S(=O)(=O)N(C)C[C@H]2Oc3cc(C#CC4CC4)ccc3S(=O)(=O)N([C@H](C)CO)C[C@@H]2C)cc1 | inactive
39 | C[C@@H]1CN([C@H](C)CO)C(=O)c2cc(NC(=O)Cc3ccccc3)ccc2O[C@H]1CN(C)Cc1ccc(-c2ccccc2)cc1 | active
40 | C[C@@H]1CCCCO[C@H](CN(C)S(=O)(=O)c2ccccc2)[C@@H](C)CN([C@H](C)CO)C(=O)c2cc(NC(=O)c3ccccc3)ccc2O1 | inactive
41 | C[C@@H]1CCCCO[C@@H](CN(C)Cc2ccc(C(F)(F)F)cc2)[C@H](C)CN([C@H](C)CO)C(=O)c2cc(NS(=O)(=O)c3ccc(Cl)cc3)ccc2O1 | active
42 | C[C@H](CO)N1C[C@H](C)[C@@H](CN(C)CC2CCCCC2)OCCCC[C@H](C)Oc2ccc(NC(=O)Nc3ccc(F)cc3)cc2C1=O | active
43 | COC(=O)CCCCCCC(=O)N/N=C/[C@H](O)[C@@H](O)[C@H](O[C@@H]1O[C@H](CO)[C@H](O)[C@H](O)[C@H]1O)[C@H](O)CO | inactive
44 | C[C@@H]1CCCCO[C@H](CN(C)S(=O)(=O)c2ccccc2)[C@H](C)CN([C@H](C)CO)C(=O)c2cc(NC(=O)Nc3ccccc3)ccc2O1 | inactive
45 | COc1ccc(S(=O)(=O)Nc2ccc3c(c2)C(=O)N([C@@H](C)CO)C[C@@H](C)[C@H](CN(C)CC2CCCCC2)OCCCC[C@@H](C)O3)cc1 | inactive
46 | COc1ccc(S(=O)(=O)N(C)C[C@@H]2Oc3ccc(NC(=O)NC(C)C)cc3CC(=O)N([C@H](C)CO)C[C@@H]2C)cc1 | inactive
47 | Cc1ccc(S(=O)(=O)Nc2ccc3c(c2)C(=O)N([C@@H](C)CO)C[C@H](C)[C@@H](CN(C)S(=O)(=O)c2ccc(F)cc2)O3)cc1 | inactive
48 | Cc1cccc(C(=O)NN)c1 | inactive

Row | SMILES | cytotoxicity call
49 | C[C@@H]1CN([C@@H](C)CO)C(=O)c2cc(NS(=O)(=O)c3cn(C)cn3)ccc2O[C@@H](C)CCCCO[C@H]1CN(C)S(=O)(=O)c1cn(C)cn1 | inactive
50 | O=C1CN(S(=O)(=O)Cc2ccccc2)C[C@@H]2[C@H](c3ccc(C#Cc4ccc(F)cc4)cc3)[C@@H](CO)N12 | inactive
51 | C[C@H]1CN([C@@H](C)CO)C(=O)Cc2cc(NC(=O)c3ccncc3)ccc2O[C@@H]1CN(C)Cc1ccncc1 | inactive
52 | S=c1[nH]cnc2nc[nH]c12 | active
53 | C[C@H]1CN([C@@H](C)CO)C(=O)Cc2cc(NC(=O)CCC(F)(F)F)ccc2O[C@H]1CN(C)Cc1ccc(C(=O)Nc2ccccc2N)cc1 | active
54 | COCC#Cc1ccc2c(c1)O[C@H](CN(C)C(=O)c1ccccc1)[C@H](C)CN([C@@H](C)CO)S2(=O)=O | inactive
55 | C[C@@H]1CN([C@@H](C)CO)S(=O)(=O)c2ccc(C#Cc3ccncc3)cc2O[C@@H]1CN(C)C(=O)c1ccncc1 | inactive
56 | COc1cc(CC=Cc2ccccc2)c(OC)cc1O | inactive
57 | C[C@H](CO)N1C[C@H](C)[C@@H](CN(C)Cc2ccc(Oc3ccccc3)cc2)Oc2ccc(NC(=O)Nc3ccc(F)cc3)cc2CC1=O | active
58 | CC(C=CC=C(C)C=CC1=C(C)C(=O)CCC1(C)C)=CC=CC=C(C)C=CC=C(C)C=CC1=C(C)C(=O)CCC1(C)C [CANTHAXANTHIN (euglenanone) ] | inactive
59 | C[C@H]1CN([C@@H](C)CO)S(=O)(=O)c2ccc(C#Cc3ccccc3)cc2O[C@@H]1CN(C)C(=O)Cc1ccccn1 | inactive
60 | COc1ccc2cc1Oc1ccc(cc1)C[C@H]1c3cc(c(OC)cc3CCN1C)Oc1c(OC)c(OC)cc3c1[C@H](C2)N(C)CC3 | active
61 | COC(=O)[C@H](Cc1ccccc1)NC(=O)[C@@H](N)CC(=O)O | inactive
62 | CC[C@@]1(C)N[C@H](C(=O)O)CS1 | inactive
63 | C[C@H](CO)N1C[C@H](C)[C@@H](CN(C)Cc2ccc(C(F)(F)F)cc2)Oc2ccc(NC(=O)CCC(F)(F)F)cc2CC1=O | inactive
64 | CN(C)CCc1cc(Br)c(OCCCNC(=O)/C=C/c2cc(Br)c(OCCN3CCCCC3)c(Br)c2)c(Br)c1 | active
65 | O=C(C[C@@H]1C=C[C@@H](NS(=O)(=O)c2ccc(F)cc2)[C@@H](CO)O1)NCCN1CCCCC1 | inactive
66 | C[C@@H]1CN([C@@H](C)CO)C(=O)c2cccc(NS(=O)(=O)c3cccs3)c2O[C@H]1CN(C)Cc1ccc(Cl)c(Cl)c1 | inactive
67 | C[C@H](CO)N1C[C@H](C)[C@H](CN(C)Cc2ccc(Oc3ccccc3)cc2)Oc2c(NC(=O)Nc3ccc(F)cc3)cccc2C1=O | inactive
68 | C[C@@H]1CN([C@H](C)CO)C(=O)c2cccc(NC(=O)CCCCCC(=O)Nc3ccccc3N)c2O[C@H]1CN(C)Cc1ccccc1 | inactive
69 | COc1ccc(NC(=O)Nc2ccc3c(c2)C(=O)N([C@H](C)CO)C[C@H](C)[C@H](CN(C)C(=O)Cc2ccccc2)OCCCC[C@@H](C)O3)cc1 | inactive
70 | O=c1[nH]c(=O)n(C2CC(O)C(CO)O2)cc1C(F)(F)F (stereo unspecified) | inactive
71 | COc1ccccc1S(=O)(=O)N[C@H]1CC[C@@H](CCNC(=O)C2CC2)O[C@H]1CO | inactive
